# In PubChem BioAssay (NCI):
# Compounds without any hit were thinned out: in the full panel of roughly 83,000, 20% have a hit.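 Plates (96-well) were seeded with cells, treated with compound at one concentration, and incubated for 48 hours before percent growth was determined.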 Calls of active or inactive are those of the source. Rule for the calls: active = growth percent below 10; inactive = the rest.
# System: EKVX NSCLC
# Assay: NCI-60 one-dose screen, 48 h (100 = growth as untreated, 0 = no growth, -100 = all killed)
# Details: 10 µM
row,Compound,growth
1,CN(C)CCN=c1nc2c(c(N)n1-c1ccccc1)c(=S)n(-c1ccccc1)c(=S)n2-c1ccccc1,39.8% (inactive)
2,COc1ccc2c(c1)nc(N)c1c3cccnc3cn21,66.5% (inactive)
3,CCOC(=O)C(NC(=O)C(Cl)Cl)C(O)c1ccccc1 (centres undefined),109% (inactive)

# System: SN12C renal
# Assay: as above
# Details: 10 µM
row,Compound,growth
1,CCCCCCCNc1nc(C=O)ncc1-c1ccc(C(F)(F)F)cc1,101% (inactive)
2,CCCCCCN1CCN(Cc2ccc(N(CC)CC)cc2)C(=O)C1=O,50.8% (inactive)
3,O=C(Nc1cccc(-n2cc(-c3ccncc3)c(-c3ccc(O)c(Cl)c3)n2)c1)Nc1ccc(Cl)c(Cl)c1,17% (inactive)
4,S=C1SCC(c2ccccc2)S1 (centres undefined),101% (inactive)
5,COc1cccc(C(=O)Nc2ccc(CN3CCc4nc5cc(OC)c(OC)cc5cc43)cc2)c1,54.1% (inactive)
6,COc1ccc(-c2nn(-c3cccc(NC(=O)c4cc(C(F)(F)F)cc(C(F)(F)F)c4)c3)cc2-c2ccncc2)cc1Cl,78.1% (inactive)
7,O=C(Nc1ccccc1)Nc1cccc(-n2cc(-c3ccncc3)c(-c3ccc(O)c(Cl)c3)n2)c1,59.1% (inactive)
8,N#CCCN1C/C(=C/c2ccc(Cl)cc2)C(=O)/C(=C/c2ccc(Cl)cc2)C1,-74.8% (active)
9,COc1ccc(-c2nn(-c3cccc(NC(=O)c4cccc(C(F)(F)F)c4)c3)cc2-c2ccncc2)cc1Cl,45.3% (inactive)
10,COc1ccc([N+](=O)[O-])c(C(=O)O)c1,99.9% (inactive)
11,CN(C)CCN=c1nc2c(c(N)n1-c1ccccc1)c(=S)n(-c1ccccc1)c(=S)n2-c1ccccc1,52.3% (inactive)
